The text below walks through data of publication PMC8222333, “AsCas12a ultra nuclease facilitates the rapid generation of therapeutic cell medicines”.

Numbering of substitutions follows the chain as printed.

Targets include dAsCas12a S542R (Acidaminococcus sp., UniProt U2UMQ6 1-1307, S542R;D908A;E993A;D1235A); d-enCas12a (Acidaminococcus sp., UniProt U2UMQ6 1-1307, E174R;S542R;K548R;D908A;E993A;D1235A); d-enCas12a-Ultra (Acidaminococcus sp., UniProt U2UMQ6 1-1307, E174R;S542R;K548R;M537R;F870L;D908A;E993A;D1235A).
What all share (test): Spec-seq (native PAGE EMSA with sequencing of bound and unbound); 25 mM Tris-HCl pH 7.4, 150 mM KCl, 5 mM MgCl2, 10% glycerol, 1 mM DTT, 40 ng/uL salmon sperm DNA; 400 nM Cas12a, 480 nM crRNA, 50 nM library, 37 C 1 h; native PAGE at room temperature; high values mean tight binding
What all share (conditions): protein: recombinant
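Further: relative affinity from the bound to unbound sequence frequency ratio in Spec-seq.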

B1: GGTG (dsDNA)
DNA 1: GCTATCTAGTGCTCAGTACGCACTGGGTGAGGAAACTTCTGGCAGGACCAGGTCATGAGATCGGAAGAGCACACGTCTGAACTCCAGTCA
DNA 2: TGACTGGAGTTCAGACGTGTGCTCTTCCGATCTCATGACCTGGTCCTGCCAGAAGTTTCCTCACCCAGTGCGTACTGAGCACTAGATAGC
RNA: AAUUUCUACUCUUGUAGAUAGGAAACUUCUGGCAGGACC
As for B1, the binding signal is -8.15 lnKA with dAsCas12a S542R, -4.86 lnKA in the test with d-enCas12a and -1.95 lnKA with d-enCas12a-Ultra.

B2: GTAG (dsDNA)
DNA 1: B1 DNA 1 with G27T, T28A
DNA 2: B1 DNA 2 with A63T, C64A
RNA: B1 RNA
With B2, the binding signal is -8.28 lnKA in the test with dAsCas12a S542R, -5.83 lnKA with d-enCas12a and -3.32 lnKA with d-enCas12a-Ultra.

B3: TGAC (dsDNA)
DNA 1: B1 DNA 1 with G26T, T28A, G29C
DNA 2: B1 DNA 2 with C62G, A63T, C65A
RNA: B1 RNA
For the molecule B3, the binding signal is -8.67 lnKA with dAsCas12a S542R, -5.25 lnKA in the test with d-enCas12a and -2.74 lnKA with d-enCas12a-Ultra.

B4: TCAT (dsDNA)
DNA 1: B1 DNA 1 with G26T, G27C, T28A, G29T
DNA 2: B1 DNA 2 with C62A, A63T, C64G, C65A
RNA: B1 RNA
For B4, the binding signal in the test with dAsCas12a S542R is -8.4 lnKA; in the test with d-enCas12a it was -5.72 lnKA; with d-enCas12a-Ultra, -3.42 lnKA.

B5: TAGG (dsDNA)
DNA 1: B1 DNA 1 with G26T, G27A, T28G
DNA 2: B1 DNA 2 with A63C, C64T, C65A
RNA: B1 RNA
For B5, the binding signal with dAsCas12a S542R was -8.66 lnKA; with d-enCas12a it was -5.6 lnKA; with d-enCas12a-Ultra, -3.37 lnKA.

B6: TAAC (dsDNA)
DNA 1: B1 DNA 1 with G26T, G27A, T28A, G29C
DNA 2: B1 DNA 2 with C62G, A63T, C64T, C65A
RNA: B1 RNA
Consider B6, for which the binding signal with dAsCas12a S542R was -8.34 lnKA; in the test with d-enCas12a, -4.66 lnKA; with d-enCas12a-Ultra, -2.03 lnKA.

B7: TACG (dsDNA)
DNA 1: B1 DNA 1 with G26T, G27A, T28C
DNA 2: B1 DNA 2 with A63G, C64T, C65A
RNA: B1 RNA
B7: the values for the binding signal with dAsCas12a S542R, in the test with d-enCas12a and with d-enCas12a-Ultra were -7.71 lnKA, -3.12 lnKA and -0.852 lnKA, respectively.

B8: TAAT (dsDNA)
DNA 1: B1 DNA 1 with G26T, G27A, T28A, G29T
DNA 2: B1 DNA 2 with C62A, A63T, C64T, C65A
RNA: B1 RNA
B8: the binding signal with dAsCas12a S542R is -8.37 lnKA; in the test with d-enCas12a, -5.67 lnKA; in the test with d-enCas12a-Ultra, -3.27 lnKA.

B9: TACC (dsDNA)
DNA 1: B1 DNA 1 with G26T, G27A, T28C, G29C
DNA 2: B1 DNA 2 with C62G, A63G, C64T, C65A
RNA: B1 RNA
As for B9, the figures for the binding signal with dAsCas12a S542R, with d-enCas12a and with d-enCas12a-Ultra were -7.06 lnKA, -1.02 lnKA and -0.362 lnKA, respectively.

B10: GTGG (dsDNA)
DNA 1: B1 DNA 1 with G27T, T28G
DNA 2: B1 DNA 2 with A63C, C64A
RNA: B1 RNA
Take B10: the binding signal in the test with dAsCas12a S542R is -8.13 lnKA; with d-enCas12a, -5.91 lnKA; with d-enCas12a-Ultra, -3.47 lnKA.

B11: TAGC (dsDNA)
DNA 1: B1 DNA 1 with G26T, G27A, T28G, G29C
DNA 2: B1 DNA 2 with C62G, A63C, C64T, C65A
RNA: B1 RNA
On to B11, for which the results for the binding signal in the test with dAsCas12a S542R, in the test with d-enCas12a and in the test with d-enCas12a-Ultra were -8.4 lnKA, -5.51 lnKA and -3.07 lnKA, respectively.

B12: TCAG (dsDNA)
DNA 1: B1 DNA 1 with G26T, G27C, T28A
DNA 2: B1 DNA 2 with A63T, C64G, C65A
RNA: B1 RNA
Consider B12, for which the results for the binding signal in the test with dAsCas12a S542R, with d-enCas12a and with d-enCas12a-Ultra were -7.87 lnKA, -5.78 lnKA and -3.45 lnKA, respectively.

B13: TAGT (dsDNA)
DNA 1: B1 DNA 1 with G26T, G27A, T28G, G29T
DNA 2: B1 DNA 2 with C62A, A63C, C64T, C65A
RNA: B1 RNA
As to B13, the results for the binding signal with dAsCas12a S542R, with d-enCas12a and with d-enCas12a-Ultra were -8.48 lnKA, -5.67 lnKA and -3.31 lnKA, respectively.

B14: GTCG (dsDNA)
DNA 1: B1 DNA 1 with G27T, T28C
DNA 2: B1 DNA 2 with A63G, C64A
RNA: B1 RNA
In the case of B14, the binding signal in the test with dAsCas12a S542R was -6.96 lnKA; with d-enCas12a, -4.39 lnKA; with d-enCas12a-Ultra it was -1.21 lnKA.

B15: GTCC (dsDNA)
DNA 1: B1 DNA 1 with G27T, T28C, G29C
DNA 2: B1 DNA 2 with C62G, A63G, C64A
RNA: B1 RNA
For the molecule B15, the binding signal was -5.08 lnKA in the test with dAsCas12a S542R, -1.42 lnKA with d-enCas12a and -0.355 lnKA with d-enCas12a-Ultra.

B16: TACA (dsDNA)
DNA 1: B1 DNA 1 with G26T, G27A, T28C, G29A
DNA 2: B1 DNA 2 with C62T, A63G, C64T, C65A
RNA: B1 RNA
As to B16, the binding signal with dAsCas12a S542R was -7.41 lnKA; in the test with d-enCas12a, -1.33 lnKA; in the test with d-enCas12a-Ultra, -0.355 lnKA.

B17: TAAG (dsDNA)
DNA 1: B1 DNA 1 with G26T, G27A, T28A
DNA 2: B1 DNA 2 with A63T, C64T, C65A
RNA: B1 RNA
On to B17, for which the figures for the binding signal with dAsCas12a S542R, in the test with d-enCas12a and in the test with d-enCas12a-Ultra were -8.68 lnKA, -5.56 lnKA and -3.25 lnKA, respectively.
